# Experimental data reported in PubChem BioAssay (Tox21).
# Active and inactive are the calls of the source. Where a call stands in place of a potency, no number is given. Calls come from the whole dose curve.
# Molecular target: Acetylcholinesterase (Homo sapiens) (UniProt P22303)
# Test: Acetylcholinesterase (AChE) small molecule antagonists: enzyme-based qHTS assay with human liver microsomes (AID 1347399); note: nearly all actives have a fitted effect of over 60% in size
# Conditions: Potency: qHTS inhibition; outcome: qHTS inhibition; series mostly up to 115 µM
# Procedure, shortened: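 Recombinant human AChE (50 mU/mL in the enzyme mix) and human liver microsomes (0.25 mg/mL final) were preincubated with compound and NADPH (0.25 mg/mL final) for 30 min at 37 C. Acetylthiocholine/DTNB was then added; thiocholine was read colorimetrically after 10 min at room temperature.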
# Acetylcholinesterase (Homo sapiens), sequence (P22303 whole entry, looked up): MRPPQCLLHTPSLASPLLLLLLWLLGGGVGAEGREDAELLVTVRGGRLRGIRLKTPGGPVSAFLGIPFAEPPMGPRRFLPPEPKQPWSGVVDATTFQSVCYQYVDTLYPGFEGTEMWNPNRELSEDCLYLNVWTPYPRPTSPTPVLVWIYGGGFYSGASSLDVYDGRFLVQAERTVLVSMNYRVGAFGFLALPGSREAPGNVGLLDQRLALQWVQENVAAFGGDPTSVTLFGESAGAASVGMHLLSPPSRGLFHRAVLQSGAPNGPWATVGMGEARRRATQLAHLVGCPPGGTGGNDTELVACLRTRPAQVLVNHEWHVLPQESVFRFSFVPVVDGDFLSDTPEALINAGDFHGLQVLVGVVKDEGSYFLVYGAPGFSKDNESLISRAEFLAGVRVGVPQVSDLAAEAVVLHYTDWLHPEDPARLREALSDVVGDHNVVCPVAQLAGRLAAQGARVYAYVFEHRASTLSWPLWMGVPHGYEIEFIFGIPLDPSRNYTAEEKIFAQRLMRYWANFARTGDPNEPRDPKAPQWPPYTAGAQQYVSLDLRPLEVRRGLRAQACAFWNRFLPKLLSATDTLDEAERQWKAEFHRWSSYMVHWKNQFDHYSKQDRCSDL
SMILES,Potency,outcome
CC(C)(C)c1cc(CO)cc(C(C)(C)C)c1O,inactive,–
COc1ccc2cc(C=O)ccc2c1,inactive,–
CCN(CCCCOC(=O)c1ccc(OC)c(OC)c1)C(C)Cc1ccc(OC)cc1 (centres undefined),inactive,–
COc1ccc(C(=O)Nc2ccccc2)cc1[N+](=O)[O-],inactive,–
CCCCCCCCCCCCN(CCO)CCO,inactive,–
Nc1ccc(N=Nc2ccccc2)c(N)c1,inactive,–
CO/N=C(\C(=O)N[C@@H]1C(=O)N2C(C(=O)O)=C(CSc3nc(=O)c(O)nn3C)CS[C@H]12)c1csc(N)n1,inactive,–
O=C1NC(=O)c2cccc3cccc1c23,inactive,–
CC1CC(=O)NN=C1c1ccc(NCC(C)(C)NCC(O)COc2cc(Cl)ccc2C#N)cc1 (centres undefined),inactive,–
CCN(CC)CCOC(=O)C(Cc1cccc2ccccc12)CC1CCCO1 (centres undefined),inactive,–
CC(N=C(NC#N)Nc1ccncc1)C(C)(C)C (centres undefined),inactive,–
Cc1ncc([C@@H](CCCCCCc2ccc3c(n2)NCCC3)CC(=O)O)cn1,inactive,–
O=C(CCBr)N1CCN(C(=O)CCBr)CC1,inactive,–
c1ccc([C@H]2CN3CCSC3=N2)cc1,–,inactive
CC(C)COCC(CN(Cc1ccccc1)c1ccccc1)N1CCCC1 (centres undefined),inactive,–
ON=C1CCCC1,inactive,–
CC(=O)N[C@@H](CCC(=O)O)C(=O)O,inactive,–
N[C@@H]1CONC1=O,inactive,–
Cc1nccn1-c1ccc(Sc2cccc(C3(C(N)=O)CCOCC3)c2)cc1,–,inactive
Nc1ccn(C2CO[C@H](CO)O2)c(=O)n1 (some centres undefined),inactive,–

SMILES,Potency,outcome
CSc1ccc(C(=O)c2[nH]c(=O)[nH]c2C)cc1,inactive,–
Cc1ccccc1C(=O)O,inactive,–
CC1=C(C)C(=O)C(CCCCC#CCCCC#CCO)=C(C)C1=O,inactive,–
CN(C)CCCSc1ccccc1NC(=O)/C=C/c1ccccc1,inactive,–
Cc1ccc(N)cc1S(=O)(=O)O,inactive,–
Cc1cccc(C)c1NC(=O)CN(CC(=O)O)CC(=O)O,inactive,–
Cc1c(I)c(=O)n(-c2ccccc2)n1C,inactive,–
O=C(CCN1CCC(c2ccccc2)C1)c1ccc2c(c1)OCCO2 (centres undefined),inactive,–
CC(C)(C)c1csc(-c2cc3cc(OCc4ccccc4CC(=O)O)ccc3o2)n1,inactive,–
CCCCCCCCCCCCCCN(CCO)CCO,inactive,–
OCCCO,inactive,–
CCOC(=O)COC(=O)c1cc(Oc2ccc(C(F)(F)F)cc2Cl)ccc1[N+](=O)[O-],inactive,–
COc1ccccc1OCCNCC(O)COc1cccc2[nH]c3ccccc3c12 (centres undefined),inactive,–
Cc1ccc2ccc3cccc4ccc1c2c34,inactive,–
CCOC(=O)c1ccc(C#Cc2ccc3c(c2)C(C)(C)CCS3)nc1,inactive,–
O=C1C=CC(=O)N1c1ccc(Cc2ccc(N3C(=O)C=CC3=O)cc2)cc1,inactive,–
OCCN1CCN(CCCN2c3ccccc3Sc3ccc(Cl)cc32)CC1,inactive,–
Cc1nc(N)nc(N)c1-c1ccc(Cl)c(Cl)c1,inactive,–
CN(C)[C@@H](CCOc1cccc2ccccc12)c1ccccc1,inactive,–
